Source: PubChem BioAssay (EPA / NIEHS)
Records with an inconclusive call do not appear. The source made the active and inactive calls. Rule for the calls, unless noted: active = hit-call score of the fitted dose curve at least 0.9, where 1 is the maximum; inactive = score below 0.9.

Columns and labels:
[1] = ACEA_ER_80hr: ACEA Biosciences xCELLigence Real-Time Cell Analysis on Estrogen Receptor Agonism for Proliferation (AID 2282667; active = hit-call score of the fitted dose curve at least 0.9, where 1 is the maximum); details: T47D proliferation, impedance (xCELLigence), 80 h
Summary of the method: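 Real-time electrical impedance tracked growth of the human breast line T47D, with the 80 h post-dosing value used. Dosing spanned eight 1:4 steps down from a 100 uM final top concentration, run in duplicate.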

[2] = ATG_CRE_CIS: Attagene CIS-FACTORIAL HepG2 Assay for human cAMP Responsive Element (CRE) binding protein 3 (AID 2282926); details: HepG2 CRE cis-reporter, Attagene multiplexed mRNA; actives raise or lower the signal
Summary of the method: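 Assay format: transient reporter transfection of HepG2, 24 h treatment, total RNA isolation with DNase I step. Reporter abundance read by fluorescence after PCR and capillary separation; DMSO-normalised gain or loss fitting.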

[3] = target: CCAAT/enhancer-binding protein beta (Homo sapiens) (UniProt P17676); assay: ATG_C_EBP_CIS: Attagene CIS-FACTORIAL HepG2 Assay for human CCAAT/Enhancer Binding Protein (C/EBP) beta (AID 2282927); details: HepG2 Attagene cis-factorial transcription factor reporter; actives raise or lower the signal
Summary of the method: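 HepG2 transiently transfected with multiplexed reporter units under cis-regulatory promoters reporting endogenous C/EBPb activity. After 24 h exposure, reporter mRNA assayed by RT-PCR, fluorescent labelling, HpaI digestion and capillary electrophoresis; bidirectional fitting versus DMSO.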

[4] = ATG_DR4_LXR_CIS: Attagene CIS-FACTORIAL HepG2 Assay for human Liver X Receptor (LXR), DR4 submotif (AID 2282929); details: HepG2 Attagene DR4 cis-reporter, mRNA transcription; actives raise or lower the signal
Summary of the method: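 HepG2, transient MRTU transfection, cis-element (DR4) promoter; 24 h compound exposure; total RNA → oligo(dT) RT → PCR → 6-FAM primer extension → HpaI cut → CE. Gain/loss vs DMSO, bidirectional fit.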

[5] = target: Aryl hydrocarbon receptor (Homo sapiens) (UniProt P35869); assay: ATG_Ahr_CIS: Attagene CIS-FACTORIAL HepG2 Assay for human Aryl Hydrocarbon Receptor (Ahr) (AID 2282930); details: HepG2 AhR cis-factorial reporter transcription; actives raise or lower the signal
Summary of the method: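 HepG2 cells transiently transfected with cis-element-driven multiplexed reporter units; endogenous AhR activity read as reporter mRNA 24 h after dosing, via RT-PCR, 6-FAM labelling, HpaI digestion and capillary electrophoresis. Bidirectional fit relative to DMSO.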

[6] = ATG_AP_1_CIS: Attagene CIS-FACTORIAL HepG2 Assay for human Activator Protein 1 (AP-1) (AID 2282931); details: HepG2 Attagene cis-factorial AP-1 reporter mRNA; actives raise or lower the signal
Summary of the method: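 Transient MRTU transfection of HepG2 → 24 h chemical treatment → RNA isolation, RT-PCR, 6-FAM labelling, HpaI digest → capillary electrophoresis. Fit: bidirectional, DMSO negative control.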

[7] = ATG_AP_2_CIS: Attagene CIS-FACTORIAL HepG2 Assay for human Activator Protein 2 (AP-2) (AID 2282932); details: HepG2 AP-2 cis-reporter, Attagene transcription factor profiling; actives raise or lower the signal
Summary of the method: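 Read-out: fluorescent reporter mRNA via RT-PCR and capillary electrophoresis, 24 h post-dose in transiently transfected HepG2. Endogenous factors drive cis-promoter reporters; gain or loss of signal fitted bidirectionally against DMSO.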

[8] = ATG_BRE_CIS: Attagene CIS-FACTORIAL HepG2 Assay for human Bone Morphogenetic Protein (BMP) Response Element (BRE) (AID 2282933); details: HepG2 BMP response element reporter, Attagene transcription factor profiling; actives raise or lower the signal
Summary of the method: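 Endogenous transcription factor activity read in transiently transfected HepG2 cells after 24 h chemical exposure. Bidirectional curve fitting against DMSO; readout is reporter transcript level by RT-PCR with capillary electrophoresis of labelled products.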

[9] = target: Retinoic acid receptor alpha (Homo sapiens) (UniProt P10276); assay: ATG_DR5_RAR_CIS: Attagene CIS-FACTORIAL HepG2 Assay for human Retinoic Acid Receptor Alpha (RARE), DR5 submotif (AID 2282934); details: HepG2 Attagene cis-factorial RARE DR5 reporter, mRNA; actives raise or lower the signal
Summary of the method: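 HepG2 cells transiently transfected with multiplexed reporter units; DR5 cis-element drives reporter through endogenous transcription factors. After 24 h dosing, reporter mRNA quantified by RT-PCR, fluorescent labeling, HpaI digestion and capillary electrophoresis; bidirectional fitting versus DMSO.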

[10] = target: Transcription factor E2F1 (Homo sapiens) (UniProt Q01094); assay: ATG_E2F_CIS: Attagene CIS-FACTORIAL HepG2 Assay for human E2F Transcription Factor 1 (AID 2282935); details: HepG2 Attagene cis-reporter, E2F reporter RNA transcripts; actives raise or lower the signal
Summary of the method: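 Transient MRTU transfection of HepG2; 24 h compound exposure; RNA → oligo(dT) RT → PCR → FAM label → HpaI cut → CE fluorescence. Gain/loss of signal fit against DMSO.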

[11] = ATG_E_Box_CIS: Attagene CIS-FACTORIAL HepG2 Assay for human Enhancer Box (E-box) (AID 2282936); details: HepG2 E-box cis-reporter transcription, actives raise or lower the signal
Summary of the method: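 Transiently transfected HepG2, endogenous TF-driven reporters, 24 h dosing. Readout: RT-PCR plus capillary electrophoresis of fluorescent reporter fragments. Gain or loss of signal fitted bidirectionally against DMSO baseline.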

[12] = ATG_M_61_CIS: Attagene CIS-FACTORIAL HepG2 Assay for M61 Transcription Factor (Internal Marker) (AID 2282937); details: HepG2 Attagene CIS-FACTORIAL M61 internal marker reporter; actives raise or lower the signal
Summary of the method: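 Human liver HepG2, transient MRTU transfection (cis promoter elements), 24 h compound. Total RNA → oligo(dT) RT → PCR → FAM label → HpaI → CE. Internal background marker; bidirectional fitting, DMSO = baseline.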

[13] = ATG_EGR_CIS: Attagene CIS-FACTORIAL HepG2 Assay for human Early Growth Response 1 (EGR1) (AID 2282938); details: HepG2 Attagene CIS-FACTORIAL EGR reporter mRNA; actives raise or lower the signal
Summary of the method: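 Transient transfection of human HepG2 with multiple cis-regulated reporter units, chemical exposure 24 h, total RNA isolated. Reverse transcription, PCR, fluorescent labelling and capillary electrophoresis quantify reporter transcripts; activity fitted bidirectionally against DMSO.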

[14] = ATG_M_19_CIS: Attagene CIS-FACTORIAL HepG2 Assay for M19 Transcription Factor (Internal Marker) (AID 2282939); details: HepG2 Attagene CIS-FACTORIAL M19 internal marker reporter; actives raise or lower the signal
Summary of the method: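 Internal marker readout, fitted in both directions against DMSO, from HepG2 cells carrying transfected cis-element reporter constructs; RT-PCR and capillary electrophoresis of reporter mRNA after 24 h exposure.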

[15] = ATG_ERE_CIS: Attagene CIS-FACTORIAL HepG2 Assay for Estrogen Response Element (ERE) (AID 2282940); details: HepG2 ERE cis-reporter, Attagene RNA transcript; actives raise or lower the signal
Summary of the method: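 After 24 h compound treatment, RNA from transfected HepG2 cells was reverse-transcribed, reporter cDNA PCR-amplified, FAM-labelled, HpaI-cut and resolved by capillary electrophoresis. ERE-driven cis reporter transcripts reflect endogenous factors; gain or loss scored against DMSO.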

[16] = ATG_Ets_CIS: Attagene CIS-FACTORIAL HepG2 Assay for human Erythroblast Transformation Specific (ETS) (AID 2282941); details: HepG2 ETS cis-reporter transcription, actives raise or lower the signal
Summary of the method: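 Bidirectional fit versus DMSO of reporter mRNA signal, detected by RT-PCR and capillary electrophoresis in HepG2 cells transiently transfected with cis-element reporters and dosed 24 h.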

[17] = target: Hepatocyte nuclear factor 3-beta (Homo sapiens) (UniProt Q9Y261); assay: ATG_FoxA2_CIS: Attagene CIS-FACTORIAL HepG2 Assay for human Forkhead box A2 (FOXA2) (AID 2282942); details: HepG2 cis-reporter transcription factor activity, 24 h; actives raise or lower the signal
Summary of the method: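 Transient MRTU transfection of HepG2 liver cells; 24 h treatment; total RNA → oligo(dT) RT → PCR → FAM primer extension → HpaI cut → CE. Bidirectional fit vs DMSO.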

[18] = ATG_FoxO_CIS: Attagene CIS-FACTORIAL HepG2 Assay for human Forkhead box O (FoxO) (AID 2282943); details: HepG2 Attagene cis-reporter, FoxO element, mRNA; actives raise or lower the signal
Summary of the method: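 HepG2 cells transiently transfected with cis-element-driven reporter units report endogenous FoxO activity. After 24 h chemical exposure, reporter mRNA quantified by RT-PCR, fluorescent labeling, HpaI digestion and capillary electrophoresis; bidirectional fit versus DMSO.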

[19] = ATG_GATA_CIS: Attagene CIS-FACTORIAL HepG2 Assay for human GATA Binding Protein (AID 2282944); details: HepG2 GATA cis-element reporter, Attagene multiplex mRNA; actives raise or lower the signal
Summary of the method: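 Reporter transcripts from a GATA cis-regulated unit, among multiplexed reporters in transfected HepG2 cells, were measured by RT-PCR with capillary electrophoresis after 24 h dosing. Induction or loss scored relative to DMSO.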

[20] = ATG_CMV_CIS: Attagene CIS-FACTORIAL HepG2 Assay for human CMV (Internal Marker) (AID 2282928); details: HepG2 CMV promoter reporter, transcription factor profiling; actives raise or lower the signal;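 note: endpoint acts as a background internal control marker rather than a target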
Summary of the method: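 Reporter transcripts from transfected HepG2 cells are isolated after 24 h of chemical dosing, reverse-transcribed and amplified. Fragments labeled with 6-FAM are cut with HpaI and quantified by capillary electrophoresis; DMSO defines baseline.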

Measured: outcome

Chain of Retinoic acid receptor alpha (Homo sapiens) (P10276 whole entry, looked up): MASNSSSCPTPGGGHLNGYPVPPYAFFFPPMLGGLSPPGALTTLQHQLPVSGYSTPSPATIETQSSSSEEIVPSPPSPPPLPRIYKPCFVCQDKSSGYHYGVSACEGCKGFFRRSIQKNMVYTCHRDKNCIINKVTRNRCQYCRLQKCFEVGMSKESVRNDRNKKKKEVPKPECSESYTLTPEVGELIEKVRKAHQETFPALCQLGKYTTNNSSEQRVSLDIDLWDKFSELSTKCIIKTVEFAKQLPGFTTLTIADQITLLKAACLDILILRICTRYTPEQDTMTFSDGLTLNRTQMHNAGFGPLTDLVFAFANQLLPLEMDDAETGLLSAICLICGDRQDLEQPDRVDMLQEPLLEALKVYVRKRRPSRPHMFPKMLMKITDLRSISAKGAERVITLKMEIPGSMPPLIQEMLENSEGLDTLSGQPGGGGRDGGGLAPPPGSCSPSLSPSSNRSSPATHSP
Chain of Aryl hydrocarbon receptor (Homo sapiens) (P35869 whole entry, looked up): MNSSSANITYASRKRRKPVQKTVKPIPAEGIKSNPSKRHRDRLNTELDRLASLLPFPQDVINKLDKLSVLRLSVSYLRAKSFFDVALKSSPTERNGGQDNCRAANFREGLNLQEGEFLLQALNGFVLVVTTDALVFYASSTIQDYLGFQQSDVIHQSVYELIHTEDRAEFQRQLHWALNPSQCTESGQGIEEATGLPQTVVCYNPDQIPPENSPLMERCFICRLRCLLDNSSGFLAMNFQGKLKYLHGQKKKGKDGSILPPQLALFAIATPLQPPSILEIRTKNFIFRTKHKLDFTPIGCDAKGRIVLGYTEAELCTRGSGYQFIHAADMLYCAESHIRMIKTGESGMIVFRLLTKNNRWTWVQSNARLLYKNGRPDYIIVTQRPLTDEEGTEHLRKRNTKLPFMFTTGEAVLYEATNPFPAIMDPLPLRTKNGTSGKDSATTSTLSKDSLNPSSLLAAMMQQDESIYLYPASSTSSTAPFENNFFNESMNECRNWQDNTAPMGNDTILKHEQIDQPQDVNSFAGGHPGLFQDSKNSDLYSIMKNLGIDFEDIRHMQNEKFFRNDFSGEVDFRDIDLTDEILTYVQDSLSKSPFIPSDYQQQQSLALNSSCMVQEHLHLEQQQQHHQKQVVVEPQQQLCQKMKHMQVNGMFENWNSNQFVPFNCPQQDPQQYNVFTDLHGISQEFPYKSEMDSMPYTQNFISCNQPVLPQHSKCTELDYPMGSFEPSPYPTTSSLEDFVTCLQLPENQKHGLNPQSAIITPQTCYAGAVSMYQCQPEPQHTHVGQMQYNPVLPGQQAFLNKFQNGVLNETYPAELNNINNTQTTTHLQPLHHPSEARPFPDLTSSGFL
Chain of CCAAT/enhancer-binding protein beta (Homo sapiens) (P17676 whole entry, looked up): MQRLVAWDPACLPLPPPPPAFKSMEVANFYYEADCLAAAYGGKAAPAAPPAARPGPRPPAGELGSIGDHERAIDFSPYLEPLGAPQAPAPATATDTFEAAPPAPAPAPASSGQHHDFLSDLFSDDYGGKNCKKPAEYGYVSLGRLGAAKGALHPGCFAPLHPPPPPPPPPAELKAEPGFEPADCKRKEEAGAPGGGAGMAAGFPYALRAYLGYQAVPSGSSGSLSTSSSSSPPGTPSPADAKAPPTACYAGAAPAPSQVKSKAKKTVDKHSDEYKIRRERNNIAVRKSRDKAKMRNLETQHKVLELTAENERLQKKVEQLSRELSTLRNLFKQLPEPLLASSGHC
Chain of Transcription factor E2F1 (Homo sapiens) (Q01094 whole entry, looked up): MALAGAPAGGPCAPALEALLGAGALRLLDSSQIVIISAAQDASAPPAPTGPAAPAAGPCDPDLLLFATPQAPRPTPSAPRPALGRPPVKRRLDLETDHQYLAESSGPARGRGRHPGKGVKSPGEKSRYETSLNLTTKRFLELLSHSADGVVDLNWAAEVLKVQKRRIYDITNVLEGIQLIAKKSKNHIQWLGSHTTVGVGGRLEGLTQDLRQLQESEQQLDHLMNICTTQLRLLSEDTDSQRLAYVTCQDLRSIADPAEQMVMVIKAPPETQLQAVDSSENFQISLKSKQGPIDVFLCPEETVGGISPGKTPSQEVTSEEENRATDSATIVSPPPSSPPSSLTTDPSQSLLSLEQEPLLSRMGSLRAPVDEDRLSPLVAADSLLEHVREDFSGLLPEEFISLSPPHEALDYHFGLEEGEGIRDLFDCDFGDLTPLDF
Chain of Hepatocyte nuclear factor 3-beta (Homo sapiens) (Q9Y261 whole entry, looked up): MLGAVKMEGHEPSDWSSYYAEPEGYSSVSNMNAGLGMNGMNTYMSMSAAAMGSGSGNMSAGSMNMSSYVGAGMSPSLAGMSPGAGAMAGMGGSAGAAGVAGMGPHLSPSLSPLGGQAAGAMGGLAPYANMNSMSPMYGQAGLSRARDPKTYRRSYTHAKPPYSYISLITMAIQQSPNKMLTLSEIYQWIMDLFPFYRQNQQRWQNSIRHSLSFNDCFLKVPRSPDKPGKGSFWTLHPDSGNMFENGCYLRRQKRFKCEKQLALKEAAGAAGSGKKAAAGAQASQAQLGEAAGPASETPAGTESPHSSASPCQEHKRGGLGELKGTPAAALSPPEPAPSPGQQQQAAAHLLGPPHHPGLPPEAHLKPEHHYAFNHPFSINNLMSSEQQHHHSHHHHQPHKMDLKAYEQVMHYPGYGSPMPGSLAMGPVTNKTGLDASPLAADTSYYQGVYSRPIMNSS

O=C(O)C(F)(F)C(F)(F)C(F)(F)OC(F)(F)F
not listed: [20]
inactive: all other assays above

O=C(O)C(F)(F)C(F)(F)C(F)(F)C(=O)O
not listed: [20]
inactive: all other assays above

O=c1[nH]cccc1O
not listed: [20]
inactive: all other assays above

CCOCOCC
not listed: [3]
inactive: all other assays above

CN(N=O)C(=O)N[C@@H]1[C@@H](O)[C@H](O)[C@@H](CO)O[C@@H]1O
not listed: [20]
inactive: all other assays above

CC1CCCCC1
not listed: [4]
inactive: all other assays above

Cc1ccc(O)cn1
not listed: [20]
inactive: all other assays above
